# Screening data from PubChem BioAssay.
# Rows were chosen to be rich in hits. Some 1.9% of all compounds tested hit in one or more screens of this group.
# HTR5A ag: counter-screen for OPRM1-OPRD1 agonists: human HTR5A agonism; HTR5A agonist assay, luminescence, cell-based; activation, % at 9.3 µM; actives 0.61% (n = 340,000); in the data active = activation mostly above about 9.5%, no sharp cut-off; inactive = mostly below about 7.6%
# bovine MsrA act: bovine methionine sulfoxide reductase A activation; purified bovine MsrA, absorbance read-out; activation, % at 10.6 µM; actives 0.3% (n = 360,000); in the data active = activation above about 7.5%
# MsrA inh: bovine MsrA inhibition. inhibition, % at 15.5 µM. actives 0.75% (n = 360,000). purified bovine MsrA, absorbance read-out; in the data active = inhibition above about 4.5%
# MOR-DOR inv ag: mu-delta opioid heterodimer inverse agonism; cell-based MOR-DOR heterodimer luminescence; P35372+P41143; actives 0.21% (n = 340,000); inhibition, % at 9.3 µM; AID 504357; in the data active = inhibition above about 22%, passing the limit was not always enough
# Target sequence (P35372 whole entry, looked up): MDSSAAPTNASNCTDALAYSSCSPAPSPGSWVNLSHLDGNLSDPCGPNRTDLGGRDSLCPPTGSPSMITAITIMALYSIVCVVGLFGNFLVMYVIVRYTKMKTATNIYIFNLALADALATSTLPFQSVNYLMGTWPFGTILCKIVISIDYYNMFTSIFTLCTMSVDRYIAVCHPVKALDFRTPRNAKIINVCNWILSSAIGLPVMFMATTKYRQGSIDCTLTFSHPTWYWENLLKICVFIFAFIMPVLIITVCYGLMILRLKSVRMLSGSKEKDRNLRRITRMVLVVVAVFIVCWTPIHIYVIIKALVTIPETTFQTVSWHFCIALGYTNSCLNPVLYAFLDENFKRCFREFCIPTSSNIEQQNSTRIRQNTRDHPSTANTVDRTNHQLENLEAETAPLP
# Target sequence (P41143 whole entry, looked up): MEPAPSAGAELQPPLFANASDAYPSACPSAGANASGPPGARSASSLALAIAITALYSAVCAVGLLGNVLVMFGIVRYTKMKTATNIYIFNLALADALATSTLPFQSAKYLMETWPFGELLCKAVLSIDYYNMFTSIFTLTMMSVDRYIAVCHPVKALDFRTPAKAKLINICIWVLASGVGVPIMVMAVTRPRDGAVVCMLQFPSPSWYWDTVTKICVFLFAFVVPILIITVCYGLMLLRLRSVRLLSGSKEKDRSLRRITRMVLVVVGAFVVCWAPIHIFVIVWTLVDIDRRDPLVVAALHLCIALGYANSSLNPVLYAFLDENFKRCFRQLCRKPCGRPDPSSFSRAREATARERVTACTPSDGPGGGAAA
# HTR5A inv ctr: HTR5A inverse agonism, opioid heterodimer counter-screen. P47898. HTR5A cell line, luminescence. inhibition, % at 9.3 µM. actives 0.083% (n = 340,000). AID 504634; in the data active = inhibition mostly above about 23%, no sharp cut-off; inactive = mostly below about 18%
# OPRM1-OPRD1 ag: OPRM1-OPRD1 heterodimerization agonism; P35372+P41143; cells, luminescence; activation, % at 9.3 µM; actives 0.3% (n = 340,000); AID 504326; in the data active = activation above about 18%
# Numbers stand for hits; i = inactive; nt = no result shown.
SMILES,HTR5A ag,bovine MsrA act,MsrA inh,MOR-DOR inv ag,HTR5A inv ctr,OPRM1-OPRD1 ag
Cc1noc(C)c1NC(=O)N(C)C[C@@H]1OCc2cn(nn2)CCCC(=O)N([C@@H](C)CO)C[C@H]1C,nt,nt,i,nt,nt,nt
CN(C)/C=C/c1[nH]c(=O)[nH]c(=O)c1[N+](=O)[O-],i,i,i,i,i,i
CCC1Nc2ncnc(N3CCN(c4ccccc4)CC3)c2N(Cc2ccccc2)C1=O (stereo not given),i,i,i,60,49,i
NNc1nc(-c2ccccc2)cc(-c2ccccc2O)n1,i,i,nt,i,i,i
O=c1[nH]ncc(N/N=C\c2cccnc2)c1Cl,i,i,i,i,i,i
Cc1ccc(S(=O)(=O)NCC(=O)OCC(=O)c2ccc(S(=O)(=O)N3CCCCC3)cc2)cc1C,i,i,i,77,42,i
O=[N+]([O-])c1cc(S(=O)(=O)NCc2ccco2)ccc1NN=Cc1ccccn1,nt,nt,i,nt,nt,nt
CC(=O)N1CCN(C(=O)COC(=O)/C=C/c2ccc(C(F)(F)F)cc2)CC1,14,i,i,i,i,i
COc1ccc(C(=O)C(CCC(CNC(C)(C)C)C(=O)c2ccc(OC)cc2)CNC(C)(C)C)cc1 (stereo not given),13,i,i,i,i,i
COc1ccc(/C=C/C(=O)Nc2nc(C)cc(C)n2)cc1OC,i,i,4.9,i,i,i
CN1CCN(C(=O)C[C@H]2CC[C@H]3[C@@H](COC[C@@H](O)CN3Cc3cccc(F)c3)O2)CC1,nt,nt,i,nt,nt,nt
COc1cc2c(c(OC)c1OC)C1(CCCCC1)CC2NS(=O)(=O)C(C)C (stereo not given),nt,nt,i,nt,nt,nt
CCCCOc1cccc(C2C(C(=O)c3ccc(C)o3)=C(O)C(=O)N2Cc2ccco2)c1 (stereo not given),13,i,i,i,i,i
COC1=CC(=O)c2ccccc2C1=O,i,14,nt,i,i,i
Cc1ccc(C(C)C)c(OCC(O)CN(C)Cc2ccccc2)c1 (stereo not given),12,i,i,i,i,i
CC(=O)C1CCN(Cc2ccccc2)CC1,i,i,i,i,i,i
O=C(COc1ccccc1)Nc1ccc(CSc2ccccc2)cc1,12,i,i,i,i,i
Cc1cccc(-c2onc3ccc(C4(C)OCCO4)cc23)c1,i,i,i,i,i,i
Cc1c(N2C(=O)CS/C2=N\N=C\c2ccc(Cl)cc2)c(=O)n(-c2ccccc2)n1C,i,i,i,i,i,i
COc1cccc(/C=C/C(=O)OC(C)C(=O)Nc2c(C)n(C)n(-c3ccccc3)c2=O)c1 (stereo not given),i,i,i,i,i,i
CCC1Nc2ncnc(N3CCN(c4ccccn4)CC3)c2N(Cc2ccc(Cl)cc2)C1=O (stereo not given),i,i,i,80,77,i
CCCCN(C)CCNC(=O)c1ccc2c(c1)NC(=O)C(N1CCCCC1)S2 (stereo not given),12,i,i,i,i,i
CN(N=Nc1nc[nH]c1C(N)=O)C1CCCCC1,nt,i,4.6,nt,nt,nt
Cc1ccc(/C=N/NC(=O)CSc2nnc(-c3ccc(Cl)cc3)n2-c2ccccc2)o1,14,i,i,i,i,i
COc1ccc(C(=O)NCC(c2ccc3c(c2)OCO3)N2CCN(c3ccc(OC)cc3)CC2)cc1 (stereo not given),i,i,i,i,i,i
SMILES,HTR5A ag,bovine MsrA act,MsrA inh,MOR-DOR inv ag,HTR5A inv ctr,OPRM1-OPRD1 ag
COCCn1c(SCC(=O)NCc2ccc(F)cc2)nc2ccccc21,13,i,i,i,i,i
CN(C)C(CNC(=O)C1CCN(S(=O)(=O)c2ccccc2)CC1)c1ccccc1 (stereo not given),i,i,i,i,i,i
COc1cc(C2N(C)C(=O)c3ccccc3N2C)ccc1O (stereo not given),9.5,i,i,i,i,i
Cc1noc(C)c1Cc1ccc(O)cc1,14,i,i,i,i,i
Cn1c(=O)c2c(ncn2CC(COCc2ccc(Cl)cc2)OCc2ccc(Cl)cc2)n(C)c1=O (stereo not given),i,i,i,i,i,i
COc1cc(/C=N/NC(=O)c2cccc(N3CCCC3=O)c2)ccc1O,i,i,5.4,i,i,i
CC(=O)C(Cl)C(=O)Nc1ccccc1 (stereo not given),i,i,i,74,i,i
O=[N+]([O-])c1ccc2[nH]ccc2c1,nt,i,i,nt,nt,nt
